Reference: PubChem BioAssay (NCATS)
Records with an inconclusive call do not appear. Active and inactive are the calls of the source. Calls follow the shape of the full dose curve.

Experiments:
[1] = Primary qHTS for inhibitors of SARS-S pseudo-typed particle cell entry (AID 1479145); also: nearly all actives have a fitted effect of over 45% in size
[2] = Primary qHTS for Huh7 cytotoxicity: counterscreen for inhibitors of MERS-S pseudotyped particle cell entry (AID 1479147)
[3] = Primary qHTS for inhibitors of MERS-S pseudo-typed particle cell entry (AID 1479149); also: nearly all actives have a fitted effect of over 60% in size
[4] = Primary qHTS for Vero E6 cytotoxicity: counterscreen for inhibitors of SARS-S pseudo-typed particle cell entry (AID 1479150)

Measured: Potency

CC(C)=CCC1C(=O)N(c2ccccc2)N(c2ccccc2)C1=O
inactive: all assays above

CCCCCCCC/C=C/C(=O)O
inactive: all assays above

CC(C)(C)NCC(O)COc1ccccc1OCC1CCCO1 (centres undefined)
inactive: all assays above

O=C(c1ccccc1)c1ccccc1
inactive: all assays above

CCCCCC=CCC=CCCCCCCCC(=O)OCC
inactive: all assays above

CC(C)(C)NCC(O)COc1cccc2c1C[C@H](O)[C@H](O)C2 (some centres undefined)
inactive: all assays above

OC[C@@H](O)[C@@H](O[C@@H]1O[C@H](CO)[C@H](O)[C@H](O)[C@H]1O)[C@H](O)[C@@H](O)CO
inactive: all assays above

CCn1ccc(NS(=O)(=O)c2ccc(N)cc2)nc1=O
inactive: all assays above

C[C@@H](O)[C@H]1C(=O)N2C(C(=O)O)=C(SCCN=CN)C[C@H]12
inactive: all assays above

COC(=O)c1cccnc1
inactive: all assays above

NS(=O)(=O)c1cc(C2(O)NC(=O)c3ccccc32)ccc1Cl (centres undefined)
inactive: all assays above

Nc1nc(/C(=C/CC(=O)O)C(=O)N[C@@H]2C(=O)N3C(C(=O)O)=CCS[C@H]23)cs1
inactive: all assays above

CC(=O)OCC(=O)[C@@]1(O)[C@H](OC(C)=O)C[C@H]2[C@@H]3CCC4=CC(=O)C=C[C@]4(C)[C@@]3(F)[C@@H](O)C[C@@]21C
inactive: all assays above

CC(C)(Oc1ccc(Cl)cc1)C(=O)OCCCOC(=O)C(C)(C)Oc1ccc(Cl)cc1
inactive: all assays above

COC(=O)/C=C\C(=O)OC
inactive: all assays above

OCCc1ccccc1
inactive: all assays above

N#C[C@H]1C[C@H]2C[C@@H]2N1C(=O)[C@@H](N)C12CC3CC(CC(O)(C3)C1)C2
inactive: all assays above

CC(CCc1ccccc1)NCC(O)c1ccc(O)c(C(N)=O)c1 (centres undefined)
inactive: all assays above

CC(=O)OCC(=O)[C@@]1(O)CC[C@H]2[C@@H]3CCC4=CC(=O)C=C[C@]4(C)[C@@]3(F)[C@@H](O)C[C@@]21C
inactive: all assays above

Cc1oc(=O)oc1CN1CCN(c2cc3c(cc2F)c(=O)c(C(=O)O)c2n3C(C)S2)CC1 (centres undefined)
inactive: all assays above

COCC(=O)Nc1c(I)c(C(=O)NCC(O)CO)c(I)c(C(=O)N(C)CC(O)CO)c1I (centres undefined)
inactive: all assays above

Cc1cccc(C)c1NC(=O)c1cc(S(N)(=O)=O)c(Cl)cc1O
inactive: all assays above

O=C1[C@@H]2[C@H]3CC[C@H](C3)[C@@H]2C(=O)N1CCCCN1CCN(c2ncccn2)CC1
inactive: all assays above

CS(=O)(=O)c1ccc([C@@H](O)[C@@H](CF)NC(=O)C(Cl)Cl)cc1
inactive: all assays above

CCC(=O)c1c(O)cc(O)cc1O
inactive: all assays above

O=C(Cn1ccnc1[N+](=O)[O-])NCc1ccccc1
inactive: all assays above

CC(=O)Nc1c(I)c(NC(C)=O)c(I)c(C(=O)O)c1I
inactive: all assays above

Cc1ccc(C(=O)C(=O)O)cc1C
inactive: all assays above

COc1cccc(OC)c1C(=O)N[C@@H]1C(=O)N2[C@@H]1SC(C)(C)[C@@H]2C(=O)O
inactive: all assays above

C[C@](O)(CS(=O)(=O)c1ccc(F)cc1)C(=O)Nc1ccc(C#N)c(C(F)(F)F)c1
inactive: all assays above

C[N+](C)(C)CCOC(N)=O
inactive: all assays above

c1ccc(-c2nc[nH]c2-c2ccccc2)cc1
inactive: all assays above

CN=C(NC#N)NCCSCc1nc[nH]c1C
inactive: all assays above

CCCC(=O)O[C@]1(C(=O)CO)CC[C@H]2[C@@H]3CCC4=CC(=O)CC[C@]4(C)[C@H]3[C@@H](O)C[C@@]21C
inactive: all assays above

O=C(CCOCCOCCOCCOCCC(=O)Nc1c(I)cc(I)c(C(=O)O)c1I)Nc1c(I)cc(I)c(C(=O)O)c1I
inactive: all assays above

O=C(O)COc1nn(Cc2ccccc2)c2ccccc12
inactive: all assays above
